14 compounds from PubChem BioAssay (NCATS) can be followed below.

Assay [1] in a line: qHTS assay for measurement of the activity of small molecule inhibitors on Zika virus induced Caspase-3 activity in human iPSC derived neural progenitor cells (hNPCs) (AID 1224857). Also: nearly all actives have a fitted effect of over 65% in size. Also: potency is read from the fitted curve at half-maximal effect. As to conditions: hNPCs ZIKV-induced caspase-3/7, Caspase-Glo luminescence, 6 h; series mostly up to 45.7 µM. Put shortly:
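Values are percent inhibition of virus-induced caspase-3/7 signal, scaled between uninfected cells and ZIKV-infected cells. Infection used 2 FFU/cell for 6 h after 1 h compound exposure.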
A general note: In qHTS, concentration-response curves come from the screen itself.

Assay [2] can be described thus: qHTS assay to identify small molecule inhibitors of chordoma cells - UCH-1 (AID 1259355). Also: nearly all actives have a fitted effect of over 55% in size. As to conditions: UCH-1 chordoma viability, CellTiter-Glo, 48 h, combination, with auranofin plus four topoisomerase inhibitors; series mostly up to 46.1 µM. In outline: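 Screening used approved and investigational drugs in 15-point titration against 800 seeded cells per well. A fixed combination of auranofin with camptothecin, doxorubicin, rubitecan and topotecan followed compound addition, and growth was scored by CellTiter-Glo after 48hr.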

Assay [3] is described as follows: qHTS of pediatric cancer cell lines to identify multiple opportunities for drug repurposing: Primary screen for TC32 cells (AID 1347089). Also: nearly all actives have a fitted effect of over 60% in size. The conditions noted are these: TC32 Ewing sarcoma viability, CellTiter-Glo luminescence, 48 h; series mostly up to 45.8 µM. Put shortly:
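A viability screen of TC32 cells was run over 48 h, with primary MIPE doses spanning 0.78 nM–46 µM and NPC doses 0.59 nM–46 µM. ATP luminescence (CellTiter-Glo) served as the read-out.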

Assay [4] can be described thus: qHTS of pediatric cancer cell lines to identify multiple opportunities for drug repurposing: Primary screen for DAOY cells (AID 1347090). Also: nearly all actives have a fitted effect of over 55% in size. Also: potency is read from the fitted curve at half-maximal effect. The conditions noted are these: DAOY medulloblastoma viability, CellTiter-Glo luminescence, 48 h; series mostly up to 46 µM. Put shortly:
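Viability measured as metabolically active cells via CellTiter-Glo luminescence following 48 hours of compound exposure, 11-point dilutions in confirmatory testing. 500-1,000 cells/well plated 5 hours before dosing; controls were DMSO and 2.3 µM bortezomib.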

Assay [5] in a line: qHTS assay for measurement of the activity of small molecule inhibitors on Zika virus induced Caspase-3 activity in human astrocytoma cells (AID 1224859). Also: potency is read from the fitted curve at half-maximal effect. As to conditions: SNB-19 ZIKV-induced caspase-3/7, luminescence, 6 h; series mostly up to 45.7 µM. In outline: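 Compound added 1 h pre-infection; ZIKV 2 FFU/cell on SNB-19 cells, 6 h, 37 C/5% CO2. Caspase-Glo 3/7 luminescence; values as % inhibition of ZIKV-induced caspase activity.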

The target of assay [6] is Atrial natriuretic peptide receptor 1 (Homo sapiens) (UniProt P16066). As to the kind of experiment: Natriuretic polypeptide receptor (hNpr1) antagonism - Pilot screen (AID 1347049; calls by dose curve;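 also: agonist-evoked cGMP luminescence read 20 min after hNppA addition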; also: potency is read from the fitted curve at half-maximal effect). The conditions noted are these: hNpr1 cells, antagonist mode cGMP read-out; series mostly up to 57.5 µM. Put shortly:
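cGMP-sensor HEK293/hNpr1 cells, 1500/well, plated overnight at 37C. 2% GloSensor reagent, 2 h RT. Compound (23 nL pin transfer) 30 min RT, baseline luminescence pre-read. 0.1 nM hNppA, 20 min RT, post-read.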

The nature of assay [7]: NS1 protein of Zika virus - qHTS assay to identify small molecule inhibitors in human HEK 293 cells (AID 1347053). Also: nearly all actives have a fitted effect of over 55% in size. Also: potency is read from the fitted curve at half-maximal effect. The conditions noted are these: HEK293 ZIKV MR766 infection, NS1 TR-FRET, 24 h; series mostly up to 46.1 µM. Put shortly: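 TR-FRET signal from two anti-ZIKV NS1 antibodies quantified NS1 in HEK 293 cells 24 h after MR766 infection at MOI = 0.5; compounds were added 1 h before virus. Uninfected cells and infected cells defined the NS1 normalization range.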

Assay [8] deals with T1, Tyrosine-protein phosphatase non-receptor type substrate 1 (Homo sapiens) + Leukocyte surface antigen CD47 (Homo sapiens) (UniProt P78324+Q08722). As to the kind of experiment: CD47-SIRPalpha protein protein interaction - LANCE assay qHTS validation (AID 1347057; active = well fitted curve in the direction sought with a large enough effect in the signal ratio, with a control signal flat, not every such curve was filed as active; the % refers to the signal ratio). As to conditions: Recombinant CD47-His / biotin-SIRPalpha, TR-FRET ratio; series mostly up to 38.3 µM. In outline:
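Inhibition of soluble CD47/SIRPalpha ectodomain association by titrated compounds, measured as 665/615 nm time-resolved FRET ratio after sequential 30 min room-temperature incubations.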
For orientation: TR-FRET usually uses a lanthanide donor and a delayed reading to cut background.

The target of assay [9] is T1, Tyrosine-protein phosphatase non-receptor type substrate 1 (Homo sapiens) + Leukocyte surface antigen CD47 (Homo sapiens). As to the kind of experiment: CD47-SIRPalpha protein protein interaction - Alpha assay qHTS validation (AID 1347059).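 Also: bead proximity luminescence from CD47 binding SIRPalpha after compound preincubation with SIRPalpha.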 As to conditions: AlphaScreen CD47-His/biotin-SIRPalpha binding, LOPAC; series mostly up to 38.3 µM. Put shortly:
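SIRPalpha-biotin 25 nM + cpd, 30 min RT, dark; add CD47-His 12.5 nM, 30 min; add Ni-NTA/SAV beads 10 ug/mL, 30 min; AlphaScreen. Buffer PBS pH 7.4 + 0.05% IGEPAL CA-630. Non-biotinylated SIRPalpha as control inhibitor.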

For assay [10], the target named is Atrial natriuretic peptide receptor 2 (Homo sapiens) (UniProt P20594). As to the kind of experiment: Natriuretic polypeptide receptor (hNpr2) antagonism - Pilot subtype selectivity assay (AID 1347050; calls by dose curve). As to conditions: NPR2-expressing cells, cGMP antagonist-mode read-out; series mostly up to 38.3 µM. Put shortly:
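Luminescence from a genetically encoded cGMP luciferase biosensor in hNpr2-expressing HEK293 cells is read before and 20 min after adding 1 nM hNppC. Test compounds, in interplate 1:5 titrations, are added 30-50 min ahead of the agonist.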

For assay [11], the target named is Parathyroid hormone/parathyroid hormone-related peptide receptor (Homo sapiens) (UniProt Q03431). As to the kind of experiment: qHTS for PTHR1 Agonists: Optimization Screen against the NCGC LOPAC library (AID 1347079). As to conditions: HEK293 GP2 PTHR1 GloSensor cAMP luminescence, 1 h; series mostly up to 57.1 µM. In outline: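 HEK-293 GP2 cells, PTHR1 + GloSensor cAMP; 3000 cells/well, o/n. Luciferin + IBMX 0.5mM each (stock), 1 hr 37C. Cpd titration, 1 hr 37C. Lum after 15 min RT. Ctrl M-PTH(1-15) top 10uM.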
Chain of Parathyroid hormone/parathyroid hormone-related peptide receptor (Homo sapiens) (Q03431 whole entry, looked up): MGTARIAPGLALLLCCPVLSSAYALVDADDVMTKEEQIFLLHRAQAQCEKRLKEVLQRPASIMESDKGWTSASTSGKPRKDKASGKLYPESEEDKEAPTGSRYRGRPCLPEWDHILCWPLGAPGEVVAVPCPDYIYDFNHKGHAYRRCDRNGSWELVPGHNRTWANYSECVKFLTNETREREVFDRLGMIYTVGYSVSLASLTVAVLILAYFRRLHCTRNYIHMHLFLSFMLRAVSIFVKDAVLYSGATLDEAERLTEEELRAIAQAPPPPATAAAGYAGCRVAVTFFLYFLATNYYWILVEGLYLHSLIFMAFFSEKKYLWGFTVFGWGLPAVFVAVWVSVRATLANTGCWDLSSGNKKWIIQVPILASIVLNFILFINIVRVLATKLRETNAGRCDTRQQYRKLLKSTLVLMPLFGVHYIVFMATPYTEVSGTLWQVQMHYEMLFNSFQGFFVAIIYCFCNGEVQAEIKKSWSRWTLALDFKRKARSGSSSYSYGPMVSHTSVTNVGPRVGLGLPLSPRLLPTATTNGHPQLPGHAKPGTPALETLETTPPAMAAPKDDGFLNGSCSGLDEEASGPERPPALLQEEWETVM

The target in assay [12] is T1, Tyrosine-protein phosphatase non-receptor type substrate 1 (Homo sapiens) + Leukocyte surface antigen CD47 (Homo sapiens). As to the kind of experiment: CD47-SIRPalpha protein protein interaction - HTRF assay qHTS validation (AID 1347058; active = well fitted curve in the direction sought with a large enough effect in the signal ratio, not every such curve was filed as active; the % refers to the signal ratio). The conditions noted are these: TR-FRET HTRF CD47-His / biotin-SIRPalpha binding, ratio 665/615; series mostly up to 38.3 µM. Put shortly: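 Soluble extracellular domains (6His-CD47, Avi-tag-biotinylated SIRPalpha) in PBS pH 7.4 with 0.05% IGEPAL CA-630. Compounds were preincubated 30 min at RT with CD47 and anti-His-Eu, then SIRPalpha and SAV-XL665 were added. TR-FRET 665/615 ratio.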

Assay [13] in a line: qHTS assay to identify small molecule inhibitors of chordoma cells - UCH-2 (AID 1259356). The conditions noted are these: UCH-2 chordoma viability, CellTiter-Glo ATP luminescence, 48 h; series mostly up to 46.1 µM.
A short description of assay [14]: Identifying Small Molecule Inhibitors of Pancreatic Cancer Stem Cells (SN12C, Adherent) (AID 1259358).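 Also: cell survival measured after 48 h of compound exposure.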 As to conditions: viability/growth inhibition; series mostly up to 46.1 µM. In outline: (§1)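 Endpoint: ATP-based luminescence, 48 h drug exposure. Bortezomib at 9.2 uM final as full-kill control; DMSO vehicle as negative control; activity normalized between vehicle and cell-free wells.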

Assay [15] can be described thus: Identifying Small Molecule Inhibitors of Pancreatic Cancer Stem Cells (SN12C, Spheroid) (AID 1259360). As to conditions: series mostly up to 46.1 µM. Put shortly:
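Luminescent ATP readout (CellTiter-Glo) quantifies surviving cells after a 48 h drug incubation. Normalization uses DMSO wells as no inhibition and media-only wells as full inhibition; bortezomib served as positive control.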

Assay [16] in a line: Identifying Small Molecule Inhibitors of Pancreatic Cancer Stem Cells (A278, Adherent) (AID 1259361).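 Also: viability read after 48 h compound exposure; nearly all actives have a fitted effect of over 35% in size.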 As to conditions: series mostly up to 46.1 µM. In outline: as §1
Assay [17] can be described thus: P-glycoprotein substrates identified in KB-8-5-11 adenocarcinoma cell line, qHTS therapeutic library screen (AID 1346987). Also: nearly all actives have a fitted effect of over 65% in size. As to conditions: KB-8-5-11 (P-gp overexpressing) viability, CellTiter-Glo, 72 h; series mostly up to 44.5 µM. Put shortly:
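Luminescence from CellTiter-Glo, read 5 min after addition, quantified survival of KB-8-5-11 (P-gp-overexpressing) cells exposed to compounds for 72 h. AC50 was derived from concentration-response curves.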

Assay [18] in a line: Natriuretic polypeptide receptor (hNpr1) antagonism - Pilot counterscreen GloSensor control cell line (AID 1347045; calls by dose curve). As to conditions: HEK293 cGMP GloSensor cells, SNP-stimulated luminescence, 20 min; series mostly up to 38.3 µM. Put shortly:
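Cells were first seeded and incubated overnight at 37C, then loaded with 2% GloSensor substrate for 2 h. Compounds were added for 30 min at room temperature, followed by a baseline read, 50 uM SNP and a final read after 20 min.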
A general note: The purpose of a counterscreen is to sort out artefacts and off-target activity.

Unmarked numbers belong to inactive results. Records with an inconclusive call do not appear. The source made the active and inactive calls. Unless noted, calls follow the shape of the dose curve; as a rule, active = well fitted curve in the direction sought with a large enough effect; inconclusive = small, poorly fitted or top-dose-only effect, or another doubt; inactive = no such curve, though single readings can be large; an effect the other way counts as inactive or inconclusive.

Chain of Atrial natriuretic peptide receptor 1 (Homo sapiens) (P16066 whole entry, looked up): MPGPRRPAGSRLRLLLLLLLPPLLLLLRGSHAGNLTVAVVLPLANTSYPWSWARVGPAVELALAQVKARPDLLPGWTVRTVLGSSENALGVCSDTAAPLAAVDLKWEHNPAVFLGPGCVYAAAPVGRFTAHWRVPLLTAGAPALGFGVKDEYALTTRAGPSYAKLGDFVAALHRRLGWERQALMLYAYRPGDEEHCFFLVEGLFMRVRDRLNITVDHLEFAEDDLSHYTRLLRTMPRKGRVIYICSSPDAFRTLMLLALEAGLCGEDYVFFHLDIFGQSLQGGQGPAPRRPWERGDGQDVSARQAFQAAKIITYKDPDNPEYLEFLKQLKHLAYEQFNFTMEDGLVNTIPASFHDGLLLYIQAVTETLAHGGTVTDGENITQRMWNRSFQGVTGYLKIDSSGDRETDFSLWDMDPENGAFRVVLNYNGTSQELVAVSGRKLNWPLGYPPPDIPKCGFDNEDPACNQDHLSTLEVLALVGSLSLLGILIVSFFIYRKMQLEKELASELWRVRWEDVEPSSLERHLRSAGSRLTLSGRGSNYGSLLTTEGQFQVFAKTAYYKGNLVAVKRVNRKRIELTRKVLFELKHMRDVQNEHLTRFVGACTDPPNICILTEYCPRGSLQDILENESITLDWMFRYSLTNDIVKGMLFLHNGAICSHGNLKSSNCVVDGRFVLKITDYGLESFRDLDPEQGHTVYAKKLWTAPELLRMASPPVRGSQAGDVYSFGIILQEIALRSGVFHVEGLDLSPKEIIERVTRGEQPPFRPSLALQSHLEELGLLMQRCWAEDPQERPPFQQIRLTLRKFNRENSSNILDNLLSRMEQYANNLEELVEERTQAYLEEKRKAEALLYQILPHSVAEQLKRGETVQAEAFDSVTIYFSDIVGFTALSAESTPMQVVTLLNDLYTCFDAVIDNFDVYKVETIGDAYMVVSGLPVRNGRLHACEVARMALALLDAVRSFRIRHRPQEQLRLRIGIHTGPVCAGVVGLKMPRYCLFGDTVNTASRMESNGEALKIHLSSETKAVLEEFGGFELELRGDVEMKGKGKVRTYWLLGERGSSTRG
Chain of Atrial natriuretic peptide receptor 2 (Homo sapiens) (P20594 whole entry, looked up): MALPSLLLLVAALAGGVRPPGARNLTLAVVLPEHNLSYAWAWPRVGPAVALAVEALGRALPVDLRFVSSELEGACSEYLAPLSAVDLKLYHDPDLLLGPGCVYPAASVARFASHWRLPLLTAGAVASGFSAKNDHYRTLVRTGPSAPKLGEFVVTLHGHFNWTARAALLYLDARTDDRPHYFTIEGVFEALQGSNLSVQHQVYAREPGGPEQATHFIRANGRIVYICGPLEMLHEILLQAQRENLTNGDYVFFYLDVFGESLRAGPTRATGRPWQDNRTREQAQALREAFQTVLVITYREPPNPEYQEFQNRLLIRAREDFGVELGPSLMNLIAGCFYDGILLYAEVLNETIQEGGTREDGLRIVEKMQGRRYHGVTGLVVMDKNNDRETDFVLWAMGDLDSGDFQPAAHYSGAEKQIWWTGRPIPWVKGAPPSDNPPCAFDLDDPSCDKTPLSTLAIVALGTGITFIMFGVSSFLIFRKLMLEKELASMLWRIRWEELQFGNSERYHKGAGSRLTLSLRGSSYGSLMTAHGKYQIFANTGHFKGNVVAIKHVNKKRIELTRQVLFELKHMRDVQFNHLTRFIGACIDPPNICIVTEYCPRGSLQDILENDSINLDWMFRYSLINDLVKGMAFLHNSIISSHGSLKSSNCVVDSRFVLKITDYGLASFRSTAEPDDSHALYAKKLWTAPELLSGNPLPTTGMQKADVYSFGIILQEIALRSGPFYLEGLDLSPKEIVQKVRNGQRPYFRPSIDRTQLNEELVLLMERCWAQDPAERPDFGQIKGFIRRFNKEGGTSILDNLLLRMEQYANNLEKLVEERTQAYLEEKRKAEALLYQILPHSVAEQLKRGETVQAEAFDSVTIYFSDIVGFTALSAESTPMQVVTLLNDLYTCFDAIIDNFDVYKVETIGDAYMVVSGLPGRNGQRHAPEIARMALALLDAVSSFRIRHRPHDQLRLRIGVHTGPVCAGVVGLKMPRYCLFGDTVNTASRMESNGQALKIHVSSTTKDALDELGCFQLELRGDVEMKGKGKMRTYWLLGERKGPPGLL
T1 sequence (P78324 whole entry, looked up, the tested form may be a part): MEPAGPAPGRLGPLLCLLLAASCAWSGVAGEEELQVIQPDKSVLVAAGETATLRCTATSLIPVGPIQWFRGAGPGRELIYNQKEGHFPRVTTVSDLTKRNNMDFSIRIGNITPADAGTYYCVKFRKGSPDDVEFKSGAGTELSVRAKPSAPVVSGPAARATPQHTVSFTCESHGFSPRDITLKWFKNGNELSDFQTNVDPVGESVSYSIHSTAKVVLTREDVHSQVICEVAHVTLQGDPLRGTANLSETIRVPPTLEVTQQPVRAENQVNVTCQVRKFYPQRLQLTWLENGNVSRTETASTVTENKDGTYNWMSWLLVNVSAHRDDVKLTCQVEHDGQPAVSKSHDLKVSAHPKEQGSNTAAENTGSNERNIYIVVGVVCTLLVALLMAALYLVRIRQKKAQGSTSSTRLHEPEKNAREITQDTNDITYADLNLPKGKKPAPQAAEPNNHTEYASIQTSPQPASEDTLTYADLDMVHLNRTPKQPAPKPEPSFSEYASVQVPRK
T1 sequence (Q08722 whole entry, looked up, the tested form may be a part): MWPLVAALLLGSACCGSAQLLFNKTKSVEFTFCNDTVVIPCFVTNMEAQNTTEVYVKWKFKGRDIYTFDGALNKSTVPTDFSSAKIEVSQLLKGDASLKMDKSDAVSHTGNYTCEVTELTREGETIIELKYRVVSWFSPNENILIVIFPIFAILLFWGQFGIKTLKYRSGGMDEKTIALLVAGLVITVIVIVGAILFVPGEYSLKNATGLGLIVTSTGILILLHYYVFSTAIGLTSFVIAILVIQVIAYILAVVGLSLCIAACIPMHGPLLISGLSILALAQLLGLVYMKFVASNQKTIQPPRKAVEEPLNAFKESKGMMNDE

Take `Oc1c(Br)cc(Br)c2cccnc12`: the Potency result in assay [1], in assay [2] and in [3] was “inactive” each time. The Potency in assay [4] is 16.8 µM (active).
As for `O=C(/C=C/c1ccc(O)cc1)c1ccc(O)cc1O`, the Potency was 2.82 µM (active) in [1], 1.26 µM (active) in assay [5] and 30.1 µM (active) in [6]. Further, the Potency result in assay [7], in assay [8] and in assay [9] was “inactive” in each case.
Take `NCCCCC(=O)O`: the Potency entry in assay [1], in assay [5], in assay [6], in [10] and in assay [11] was “inactive” each time.
In the case of `Clc1ccc(N2CCN(Cc3cc4ccccn4n3)CC2)cc1`, the Potency entry in assay [1], in [5], in [10], in assay [7], in assay [8] and in [9] was “inactive” throughout. Moreover, the Potency result in assay [11] is “inactive”. In addition, the result in assay [12] was inactive.
On to `CN1CC(=O)N/C1=N/C(=O)Nc1cccc(Cl)c1`, for which the Potency in assay [1] was 11.2 µM (active). Moreover, the Potency result in assay [2], in assay [13], in assay [14], in [17], in assay [18] and in [6] was “inactive” in each case. The Potency result in [10], in [7], in assay [8], in assay [9], in assay [3] and in assay [4] was “inactive” each time. Besides, the outcome in [15], in assay [16] and in assay [12] was inactive.
Consider `COc1cc(OC)c(/C=C2/C(=O)Nc3ccccc32)c(OC)c1`, for which the Potency result in [1], in [5], in assay [7] and in assay [11] was “inactive” throughout.
`CSc1ccccc1N1CCN(CCCCCC(=O)NC2CCCc3ccccc32)CC1` (centres undefined): the Potency result in assay [1], in [5], in [6], in assay [10] and in [11] was “inactive” in each case. Besides, in assay [12], the result was inactive.
As to `COc1ccccc1CNCCCCCCNCCCCCCCCNCCCCCCNCc1ccccc1OC`, the Potency entry in assay [1], in [5], in assay [6], in assay [7], in assay [8] and in [9] was “inactive” in each case. Moreover, the outcome in [12] was inactive.
With `Cc1cc2c(cc1Cl)N(C(=O)Nc1ccc(Oc3cccnc3C)nc1)CC2`, the Potency result in assay [1], in assay [5], in assay [8], in assay [9] and in assay [11] was “inactive” throughout. The outcome in assay [12] was inactive.
For the compound `CN(C)CCC(c1ccc(Cl)cc1)c1ccccn1` (centres undefined), the Potency entry in assay [1], in [5], in assay [7] and in assay [11] was “inactive” each time.
Take `CC12C(=O)OC(=O)C1(C)C1CCC2O1` (centres undefined): the Potency entry in [1], in [5], in assay [8], in [9] and in assay [11] was “inactive” each time. In addition, in assay [7], the Potency was 3.98 µM (active). Besides, the outcome in assay [12] was inactive.
With `N#C/C(=C\c1ccc(-c2cc(Cl)ccc2Cl)o1)C(=O)Nc1cccc2ncccc12`, the Potency result in assay [1], in [5], in [6], in [7], in assay [8] and in assay [9] was “inactive” throughout.
With `CN1[C@@H](CC(=O)c2ccccc2)CCC[C@H]1C[C@H](O)c1ccccc1`, the Potency result in assay [1], in assay [13], in assay [18], in assay [6], in assay [10] and in [7] was “inactive” throughout. The Potency result in assay [8] and in assay [9] was “inactive” in each case. Further, the outcome in assay [12] was inactive.
In the case of `Cc1ccc(O)c(-n2nc3ccccc3n2)c1`, the Potency result in assay [1], in assay [2], in assay [13], in assay [17], in [3] and in assay [4] was “inactive” each time.
